# PERK inhibitor = human PERK inhibition, primary cell-based screen; CHO PERK-DD fusion, SEAP luminescence translation reporter; inhibition, % at 5.6 µM; AID 1416; hit rate 0.17% among 220,000; Q9NZJ5;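 active = inhibition above the mean inhibition of all tested compounds plus 3 SD, set separately per screening campaign, cut at about 2.9% in these data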;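 also: PERK kinase domain activated by AP20187 dimerizer at 100 nM; 0% = DMSO with dimerizer and 100% = rapamycin at 8.4 µM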
# Target sequence (Q9NZJ5 whole entry, looked up, the tested form may be a part): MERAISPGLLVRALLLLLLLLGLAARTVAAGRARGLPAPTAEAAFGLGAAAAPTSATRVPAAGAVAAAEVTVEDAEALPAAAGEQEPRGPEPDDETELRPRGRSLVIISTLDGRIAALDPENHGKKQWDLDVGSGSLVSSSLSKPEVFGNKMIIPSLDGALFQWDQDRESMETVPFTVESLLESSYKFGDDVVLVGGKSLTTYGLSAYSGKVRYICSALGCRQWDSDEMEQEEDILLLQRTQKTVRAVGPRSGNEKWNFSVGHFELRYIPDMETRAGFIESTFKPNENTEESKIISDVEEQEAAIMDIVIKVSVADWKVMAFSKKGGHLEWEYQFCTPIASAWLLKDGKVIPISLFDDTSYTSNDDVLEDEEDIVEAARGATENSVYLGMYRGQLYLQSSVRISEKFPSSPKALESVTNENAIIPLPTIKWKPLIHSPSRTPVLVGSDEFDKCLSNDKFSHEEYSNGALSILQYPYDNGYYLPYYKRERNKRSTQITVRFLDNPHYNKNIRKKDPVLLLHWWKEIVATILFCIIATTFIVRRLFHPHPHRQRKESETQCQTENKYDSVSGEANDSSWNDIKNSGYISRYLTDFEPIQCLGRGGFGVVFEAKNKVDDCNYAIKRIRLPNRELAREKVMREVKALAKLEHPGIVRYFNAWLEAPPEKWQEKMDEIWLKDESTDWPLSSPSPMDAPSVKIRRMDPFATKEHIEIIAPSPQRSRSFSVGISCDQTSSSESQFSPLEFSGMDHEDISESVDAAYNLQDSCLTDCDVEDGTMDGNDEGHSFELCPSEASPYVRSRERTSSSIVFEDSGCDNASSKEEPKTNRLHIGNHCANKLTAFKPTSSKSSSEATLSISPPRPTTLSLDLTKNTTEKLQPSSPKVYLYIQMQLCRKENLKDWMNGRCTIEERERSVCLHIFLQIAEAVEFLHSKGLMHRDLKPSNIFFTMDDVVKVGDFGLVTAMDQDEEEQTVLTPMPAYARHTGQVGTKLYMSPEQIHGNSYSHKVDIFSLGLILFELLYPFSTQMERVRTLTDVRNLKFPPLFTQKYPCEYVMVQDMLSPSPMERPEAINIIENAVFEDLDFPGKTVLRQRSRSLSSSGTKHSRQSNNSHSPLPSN
# PGE2 EP2 inh = blocks the human prostaglandin E2 receptor EP2 | C6 glioma cells expressing human EP2, cAMP TR-FRET; cells stimulated with saturating PGE2 | P43116 | hit rate 0.52% among 260,000 | inhibition, % at 25 µM;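 active = percent inhibition above 40 after rounding to a whole number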;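 also: rat C6 glioma host cells with rolipram phosphodiesterase inhibitor present; the protocol text gives 20 µM as final concentration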
# EP2 mod = modulators of human EP2 prostaglandin E2 receptor; hit rate 0.83% among 260,000; P43116; induction, % at 25 µM; EP2-expressing cells, cAMP HTRF FRET, PGE2 co-stimulation; AID 940;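 active = compounds whose cAMP rise, as percent of the full-agonist control response, exceeds 60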;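 also: rat C6 glioma line stably carrying human EP2 under a CMV promoter; the protocol text gives 20 µM as final concentration; 100% = response of wells given 1 µM PGE2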
# eIF4E-4G inh = eIF4E/eIF4G interaction inhibition in translation initiation | P63073+Q04637 | TR-FRET eIF4E-eIF4GI(517-606) binding, 2 h | inhibition, % at 21.7 µM | hit rate 0.37% among 220,000 | AID 782;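 active = inhibition above about 30%, limit read from the data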;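 also: 0% = full FRET control wells and 100% = background wells lacking eIF4GI fragment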
# Starred values were filed as active, the others as inactive; / = not tested or not shown; ! = repeats disagree; [ ] = remark or other dose. The list is not random: actives were taken first. Their share in the collection is about 1.8%.
SMILES,PERK inhibitor,PGE2 EP2 inh,EP2 mod,eIF4E-4G inh
Cc1ccc(-c2nc(NC(=O)c3nn(C)cc3[N+](=O)[O-])sc2C)cc1,-1,22,-60,-13
COc1ccc(-c2cn3c(-c4ccccn4)c(-c4ccccn4)nnc3n2)cc1,/,5,-62,/
Cc1cccc(C)c1N(CC(=O)N1CCN(C)CC1)S(C)(=O)=O,0,14,64*,0
CCC1CC=C2C(C#N)=C(N)C(C#N)(C#N)C(c3cccs3)C2C1 (centres undefined),/,10,17,/
COc1ccc(S(=O)(=O)N2CCC(C(=O)Nc3ccc(NC(C)=O)cc3)CC2)cc1C,/,11,-39,/
COc1ccc(C2(O)CN(c3ccccc3)C3=[N+]2CCS3)cc1OC (centres undefined),0,9,17,-1
O=C(Cn1c(=O)sc2ccccc21)Nc1ccc(C(=O)O)cc1,/,10,-9,/
Cc1sc(NC(=O)c2ccccc2)c(C(=O)c2ccccc2)c1C,0,11,65*,-6
Cc1ccc(-n2ncc3c(SCC(=O)N4CCCCC4C)ncnc32)cc1C (centres undefined),/,7,-31,/
O=C(Cc1n[nH]c(=O)c2ccccc12)OCC(=O)N(Cc1ccccc1)Cc1ccccc1,0,8,63*,1
OC(CN1CCC2(CC1)CC(O)c1ccc3ccccc3c1O2)c1ccc(Cl)cc1 (centres undefined),/,50*,-86,/
CCc1sc(C(=O)Nc2cc(Cl)ccc2N2CCCCC2)cc1C,0,7,33,5
CC(=O)c1cn(CC(=O)N2CCCc3ccccc32)c2ccccc12,/,11,-54,/
C=CCCCN(Cc1ccccc1)S(=O)(=O)c1ccccc1Br,/,6,61*,0
CCOc1ccccc1OCCCCCc1c(C)n[nH]c1C,0,3,48,47*
Oc1ccc(Cl)cc1Cc1cc(Cl)cc(Cc2cc(Cl)ccc2O)c1O,/,58*,7,/
COc1ccccc1OCCc1nnc(N)s1,3.3*,7,-4,8
Cc1cccc(OCc2nc(-c3ccccn3)n[nH]2)c1,-1,14,6,-12
CCN(Cc1ccccc1)C(c1ccc(C)cc1)c1nnnn1C(C)(C)C (centres undefined),0,10,61*,1
COC(=O)c1ccc(C(=O)OC)c(NC(=O)CN2CCC(C)CC2)c1,1,5,27,3
CCCn1c(SCC(=O)Nc2ccccc2C(=O)OC)nc2c1c(=O)n(C)c(=O)n2C,0,3,43,-7
O=C(c1ccccc1)N(Nc1ccccc1)c1ccccc1,1,14,33,99*
Nc1ccccc1-c1n[nH]c(=S)s1,1,67*,0,4
O=C(N/N=C/c1cn(-c2cccs2)nc1-c1ccccc1)c1ccccc1Cl,-1,7,-27,5
COC(=O)c1n[nH]nc1-c1ccccc1,1,5,18,7
SMILES,PERK inhibitor,PGE2 EP2 inh,EP2 mod,eIF4E-4G inh
Cc1ccc(/C=C2\SC(=S)N(c3cccnc3)C2=O)o1,1,4,4,2
COc1ccc(S(=O)(=O)N2c3ccccc3OCC2C(C)(C)C)cc1 (centres undefined),0,4,62*,0
NC(=O)CC(NC(=O)c1ccc(Br)cc1)c1ccc(NCc2ccc(F)cc2)c([N+](=O)[O-])c1 (centres undefined),/,51*,-36,-4
Cc1ccc2nc3sc(-c4nnc(-c5ccccc5)o4)c(N)c3cc2c1,/,13,-56,/
Cc1nc(C(C)(C)O)n(-c2ccccc2)n1,2,12,6,92*[fluorescence artefact?]
CCCSC1=N/C(=C/c2ccsc2)C(=O)N1c1ccccc1,1,9,63*,4
CC(C)C(=O)c1cn(CC(=O)NC2CCCCC2)c2ccccc12,/,10,-23,/
COc1ccccc1C(=O)Nc1nnc(-c2ccco2)s1,-1,44*,-6,2
Oc1ccc2ccccc2c1/C=C/c1ccc2c(Br)cc(Br)c(O)c2n1,/,42*,4,/
O=C1ON=C(c2ccccc2)/C1=C\c1ccco1,2,12,-58,2
COc1ccc2cc3c(N)nn(C(=O)c4ccc(F)cc4)c3nc2c1,-1,5,-3,5

# Assay outcomes as filed in PubChem BioAssay.
